In PubChem BioAssay:
The source made the active and inactive calls.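 How the source made its calls, unless noted: active means inhibition at or above 50% at 10 µM; inactive means inhibition below 50%.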

Key:
[1] = inhibitors of TNFa-induced NFkB p65 translocation, primary screen, imaging, HUVEC, MLSMR starter and 10KST1 sets (AID 438;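 active means inhibition above 20% together with a positive visual image hit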;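 further: compound added about 3h40 before a 20 min TNFalpha stimulation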;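 on inhibition: signal is the nuclear over cytoplasmic p65 intensity ratio per well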); settings: HUVEC TNFa-induced p65 nuclear translocation; cell count: measured here: nuclei count (cytotoxicity indicator), at 2.08 µM; inhibition: at 2 µM, stronger effect = higher value, 0% TNFa-plus-vehicle, 100% no-TNFa wells
[2] = reduction of polyQ htt aggregates in cells – imaging, exon1htt(103Q)mCFP cells, high-content imaging, primary screen (AID 483;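 active means visual image review flags a hit and inhibition of aggregation exceeds 20%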;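 further: compound exposure lasted 3 days before fixation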;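 on nuclei count: percent of the per-plate median nuclei count of sample wells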); settings: exon1htt(103Q)mCFP cell line, aggregate imaging, at 2 µM; inhibition of aggregation: stronger effect = higher value; nuclei count: measured here: cell count, toxicity
[3] = endothelial E-selectin expression blockers – imaging, HUVEC, immunofluorescence, MLSMR starter and 10KST1 sets, primary screen (AID 487;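 active means visually confirmed hit in the image check and inhibition above 20%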;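 on inhibition: signal is fraction of cell area covered by stained E-selectin grains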;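 on nuclei count: 100% = median nuclei count of all wells on the same plate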); settings: HUVEC TNFalpha-induced E-selectin immunofluorescence imaging, at 2 µM; inhibition: stronger effect = higher value; nuclei count: measured here: cell number, toxicity
[4] = molecular target: Voltage-gated potassium channel subunit beta-2 (Rattus norvegicus) (UniProt P62483); test: inhibitors of rat Kvbeta2 reductase activity – biochemical, NADPH fluorescence, primary screen (AID 622;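 active means fluorescence slope higher than the sample average by over 3 SD, cut at about -0.22 in these data, passing the limit was not always enough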;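 further: slope of raw intensity against log time taken from 70 to 1610 s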); settings: recombinant KvBeta, 4-cyanobenzaldehyde reduction, at 10 µM, stronger effect = higher value
[5] = molecular target: Voltage-gated potassium channel subunit beta-2 (Rattus norvegicus) (UniProt P62483); test: enhancers of rat Kvbeta2 NADPH turnover – biochemical, NADPH fluorescence, primary screen (AID 623;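 active means NADPH fluorescence slope more negative than the mean of all samples by about 3 SD, 99.7% confidence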;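 further: fluorescence intensity change per second fitted from 20 to 320 s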); settings: Recombinant KvBeta, NADPH fluorescence decrease slope, 10 min; at 10 µM; stronger effect = lower value
[6] = molecular target: Alpha-2C adrenergic receptor (Homo sapiens) (UniProt P18825); test: compounds altering alpha2C-coupled GIRK flux – cell-based, HEK293 alpha2C/GIRK1/2, thallium flux, primary screen (AID 624;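 active means fluorescence slope after compound addition differing from the mean of all screened samples at 99.7% confidence, in either direction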;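 further: slope of fluorescence ratio to pre-addition baseline per second over 15 to 24 s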); settings: thallium flux BTC fluorescence, at 10 µM, actives lie on both sides
[7] = blockers of RIG-like receptor reporter activation – cell-based, Sendai virus stimulus, luciferase, 10K MLSCN set, TLR/RLR signaling modifier project, primary screen (AID 602276); settings: HEK293 RL24 IRF3 luciferase reporter, at 10 µM, stronger effect = higher value;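 further: firefly luciferase from ISG56 promoter only with Renilla not read in this screen; 0% = Sendai virus plus DMSO and 100% = medium plus DMSO without virus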
[8] = TLR3 IRF3 reporter activation blockers – cell-based, poly I:C stimulus, luciferase, 10K MLSCN set, primary screen (AID 602277;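 active means inhibition of the reporter signal at or above 50%; inactive means inhibition below 50%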); settings: HEK293-TLR3 RL24 IRF3 luciferase reporter, at 10 µM, stronger effect = higher value

Alpha-2C adrenergic receptor (Homo sapiens), sequence (P18825 whole entry, looked up): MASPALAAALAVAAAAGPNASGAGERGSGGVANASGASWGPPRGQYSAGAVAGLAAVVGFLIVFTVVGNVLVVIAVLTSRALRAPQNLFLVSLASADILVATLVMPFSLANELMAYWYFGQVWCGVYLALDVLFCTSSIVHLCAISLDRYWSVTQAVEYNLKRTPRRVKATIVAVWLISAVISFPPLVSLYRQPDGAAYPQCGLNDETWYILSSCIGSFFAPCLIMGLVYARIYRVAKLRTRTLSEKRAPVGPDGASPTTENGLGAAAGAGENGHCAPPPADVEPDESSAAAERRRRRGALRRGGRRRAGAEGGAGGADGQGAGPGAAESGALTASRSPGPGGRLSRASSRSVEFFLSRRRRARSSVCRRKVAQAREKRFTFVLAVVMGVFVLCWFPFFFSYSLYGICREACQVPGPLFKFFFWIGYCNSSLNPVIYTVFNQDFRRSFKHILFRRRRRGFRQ
Voltage-gated potassium channel subunit beta-2 (Rattus norvegicus), sequence (P62483 whole entry, looked up): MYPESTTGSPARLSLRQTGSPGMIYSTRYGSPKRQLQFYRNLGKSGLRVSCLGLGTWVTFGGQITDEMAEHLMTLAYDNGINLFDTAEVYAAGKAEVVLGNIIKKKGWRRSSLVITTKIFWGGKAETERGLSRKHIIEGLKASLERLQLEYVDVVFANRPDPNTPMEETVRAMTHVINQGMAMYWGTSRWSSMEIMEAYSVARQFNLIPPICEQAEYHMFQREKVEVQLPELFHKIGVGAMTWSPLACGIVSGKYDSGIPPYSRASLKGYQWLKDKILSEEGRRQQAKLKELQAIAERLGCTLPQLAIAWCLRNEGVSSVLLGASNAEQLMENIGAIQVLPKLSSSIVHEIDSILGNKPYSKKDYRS

Compound | cell count [1] | inhibition [1] | inhibition of aggregation [2] | nuclei count [2] | inhibition [3] | nuclei count [3] | fluorescence slope [4] | NADPH fluorescence slope [5] | slope [6] | inhibition [7] | inhibition [8]
COC(=O)C1=CN(C(C)C)C=C(C(=O)OC)C1c1cc2c(cc1Br)OCO2 | 386 | 8.1% (inactive) | 10.8% (inactive) | 104% | -70.4% (inactive) | 78.3% | -0.365 (inactive) | 2e-05 (inactive) | 0.00637 (inactive) | 5.71% (inactive) | 11% (inactive)
Cn1c(=N)c(S(=O)(=O)c2ccccc2)cc2c(=O)n3ccccc3nc21 | 442 | -5.1% (inactive) | -1.9% (inactive) | 114% | -85.8% (inactive) | 235% | -0.517 (inactive) | -9.2e-06 (inactive) | 0.00488 (inactive) | -14.3% (inactive) | -10.5% (inactive)
COc1cc2c(cc1OC)CN(C(=O)CSc1nnc3scc(-c4ccccc4)n13)CC2 | 548 | -0.3% (inactive) | 12.8% (inactive) | 98.2% | -28.8% (inactive) | 109% | -0.515 (inactive) | -2.7e-05 (inactive) | 0.00728 (inactive) | 1.32% (inactive) | 16.8% (inactive)
Cc1ccc(-c2nc3cc(N)ccc3o2)cc1 | 463 | 1.1% (inactive) | 11.7% (inactive) | 101% | -58.1% (inactive) | 115% | -0.0326 (active) | -3.4e-05 (inactive) | 0.00542 (inactive) | 2.48% (inactive) | -58.1% (inactive)
O=C(CCNS(=O)(=O)c1ccc(Br)s1)N1CCCCC1 | 380 | 0.3% (inactive) | -2% (inactive) | 99.9% | -86.3% (inactive) | 106% | -0.494 (inactive) | -3.4e-05 (inactive) | 0.00623 (inactive) | -0.525% (inactive) | 7.37% (inactive)
CCC(=O)N1CCN(CCN=CC2=C(O)CC(C)(C)CC2=O)CC1 | 476 | 4% (inactive) | 1.1% (inactive) | 105% | 5.8% (inactive) | 111% | -0.518 (inactive) | -2.4e-05 (inactive) | 0.00473 (inactive) | 8.29% (inactive) | 11.4% (inactive)
CC1CCCN(C(=O)CN2CCN(C(=O)c3ccco3)CC2)C1 (stereo not drawn) | 238 | 0.4% (inactive) | 20.8% (inactive) | 76% | -18.8% (inactive) | 152% | -0.596 (inactive) | -6.2e-05 (inactive) | 0.00367 (inactive) | 7.97% (inactive) | 14.7% (inactive)
CN(C)S(=O)(=O)N1CCN(S(=O)(=O)c2ccc(F)cc2)CC1 | 787 | 3.6% (inactive) | -7% (inactive) | 103% | -118% (inactive) | 141% | -0.436 (inactive) | -9.3e-07 (inactive) | 0.00495 (inactive) | -20.1% (inactive) | -21% (inactive)
O=C1NCC(COCc2ccccc2)O1 (stereo not drawn) | 432 | -3% (inactive) | 21% (inactive) | 87.4% | 25.1% (inactive) | 102% | -0.496 (inactive) | -5.3e-05 (inactive) | 0.00525 (inactive) | 8.89% (inactive) | 21% (inactive)
CC(=O)C1=C(O)C(=O)N(C2CCCCC2)C1c1ccccc1 (stereo not drawn) | 467 | -10.8% (inactive) | -19.1% (inactive) | 104% | -95.4% (inactive) | 176% | -0.448 (inactive) | -9.9e-06 (inactive) | 0.00562 (inactive) | 18.2% (inactive) | 15.5% (inactive)
Cc1ccc(-c2nc3cc(NC(=O)C(C)C)ccc3o2)cc1 | 290 | -6.7% (inactive) | 14.3% (inactive) | 98.3% | 29.7% (inactive) | 87.7% | -0.319 (inactive) | -3e-05 (inactive) | 0.0055 (inactive) | -10.9% (inactive) | -66.2% (inactive)
c1nc(NCC2(N3CCOCC3)CCCCC2)c2ccsc2n1 | 303 | 17.8% (inactive) | -2.2% (inactive) | 93% | 20.6% (inactive) | 87.7% | -0.612 (inactive) | -1e-05 (inactive) | 0.00518 (inactive) | -0.86% (inactive) | 23.1% (inactive)
Cc1ccccc1NC(=O)CSc1nnc(Cc2cccn2C)n1-c1ccc(F)cc1 | 813 | 4.2% (inactive) | 0% (inactive) | 98.8% | -61% (inactive) | 114% | -0.618 (inactive) | 1.1e-05 (inactive) | 0.00577 (inactive) | -3.98% (inactive) | 29.4% (inactive)
COc1ccc(-n2c(N)c(C(=O)NCc3ccco3)c3nc4ccccc4nc32)c(OC)c1 | 737 | -6% (inactive) | -0.1% (inactive) | 97.9% | 27.3% (inactive) | 102% | -0.246 (inactive) | -4.5e-06 (inactive) | 0.00521 (inactive) | 6.27% (inactive) | 7.88% (inactive)
COC(=O)c1cc(=O)n(Cc2ccc3c(c2)OCO3)c(=Nc2ccccc2)s1 | 575 | 2.9% (inactive) | 8.9% (inactive) | 124% | -30.3% (inactive) | 107% | -0.545 (inactive) | -3.4e-05 (inactive) | 0.00623 (inactive) | 12.2% (inactive) | 27.1% (inactive)
CCOC(=O)C1=C(C)NC(=O)NC1c1ccc(Br)s1 (stereo not drawn) | 516 | 1.2% (inactive) | 5.5% (inactive) | 105% | 28.9% (inactive) | 104% | -0.502 (inactive) | -6.2e-05 (inactive) | 0.00543 (inactive) | 11.8% (inactive) | 12.6% (inactive)
COc1ccc(S(=O)(=O)N(C)CC(=O)N2CCCCC2)cc1Cl | 173 | -15.7% (inactive) | 4.2% (inactive) | 94.8% | -2.3% (inactive) | 87% | -0.492 (inactive) | -2.5e-05 (inactive) | 0.00667 (inactive) | 13.8% (inactive) | 15% (inactive)
CCOc1cc(NC(=O)c2ccco2)c(OCC)cc1NC(=O)COc1ccccc1C | 388 | 0% (inactive) | -11.9% (inactive) | 107% | -74.7% (inactive) | 129% | -0.00358 (active) | 3.9e-06 (inactive) | 0.00663 (inactive) | -1.87% (inactive) | -75.9% (inactive)
CCOC(=O)c1c(C)n(C)c2c(C)cc(O)c(OC(C)=O)c12 | 292 | -5% (inactive) | -6.8% (inactive) | 96.7% | -12.4% (inactive) | 109% | -0.467 (inactive) | -7.1e-06 (inactive) | 0.00417 (inactive) | 4.23% (inactive) | -2.25% (inactive)
O=C1CCCc2c1nn(-c1ccccc1)[n+]2[O-] | 563 | 7.1% (inactive) | -12.3% (inactive) | 107% | -32.5% (inactive) | 108% | -0.426 (inactive) | -2.2e-05 (inactive) | 0.00571 (inactive) | 2.04% (inactive) | 5.41% (inactive)
COc1ccc(OC)c(C(=O)CSc2nc3ncccc3[nH]2)c1 | 238 | 9.5% (inactive) | 16.2% (inactive) | 113% | 52.6% (inactive) | 99.6% | -0.488 (inactive) | -7e-05 (inactive) | 0.00695 (inactive) | -7.2% (inactive) | -19.6% (inactive)
O=C(CCN1C(=O)c2ccccc2C1=O)Nc1ccc(F)cc1 | 442 | 4.9% (inactive) | -0.3% (inactive) | 117% | 14.4% (inactive) | 109% | -0.375 (inactive) | 4.4e-06 (inactive) | 0.00394 (inactive) | 9.91% (inactive) | 13.8% (inactive)
Cn1c(=O)[nH]c(=O)c2c1nc(N1CCCCCC1)n2CCCSc1nc2ccccc2o1 | 256 | 4.7% (inactive) | -1.5% (inactive) | 102% | -64.8% (inactive) | 98.7% | -0.609 (inactive) | -4.5e-05 (inactive) | 0.00527 (inactive) | 14.2% (inactive) | 9.47% (inactive)
COc1ccccc1CC(=O)Nc1ccc(OC)c(OC)c1 | 330 | -8.4% (inactive) | 17.1% (inactive) | 102% | -157% (inactive) | 118% | -0.466 (inactive) | -5.5e-05 (inactive) | 0.00704 (inactive) | 14.5% (inactive) | 21.7% (inactive)
CCCCn1c(SCC(=O)OCC)nc2c1c(=O)[nH]c(=O)n2C | 611 | -0.3% (inactive) | 5.2% (inactive) | 97.5% | 7.7% (inactive) | 84.3% | -0.499 (inactive) | -2.6e-05 (inactive) | 0.00682 (inactive) | 13.7% (inactive) | 21.6% (inactive)
COc1ccc(C(=O)CN2C(=O)NC3(CCCc4ccccc43)C2=O)cc1OC (stereo not drawn) | 412 | -9% (inactive) | 2.7% (inactive) | 94.1% | 35.3% (inactive) | 87.2% | -0.51 (inactive) | -2.4e-05 (inactive) | 0.00564 (inactive) | 15.1% (inactive) | 13.4% (inactive)
Nc1nonc1-n1nnc(C(=O)c2ccccc2)c1-c1ccccc1 | 412 | -20% (inactive) | 1.5% (inactive) | 110% | 28.1% (inactive) | 103% | -0.571 (inactive) | 7.3e-06 (inactive) | 0.00623 (inactive) | 10.9% (inactive) | 2.08% (inactive)
Cc1cc(=O)[nH]c(SCC(=O)NCc2ccco2)n1 | 355 | 8.2% (inactive) | 0% (inactive) | 95.2% | 12.5% (inactive) | 98% | -0.57 (inactive) | -7.3e-05 (inactive) | 0.00478 (inactive) | 18.4% (inactive) | 20.9% (inactive)
